# Most compounds without a hit are left out; they make up all but 5.4% or so of the library.
# VP16 counter – inhibits Gal4-VP16 luciferase reporter, ROR gamma counter-screen; Drosophila S2 Gal4-VP16 UAS-luciferase, luminescence, 20 h; Potency, µM (titrated, usually from 53.6 µM), inactives show at the top dose activity, negative = inhibition, hits mostly inhibitors; 310,000 tested, 3.5% active;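 also: Gal4-VP16 expression switched on by copper sulfate through the metallothionein promoter; potency is read from the fitted curve at half-maximal effect; % is scaled to controls: 0 for no effect and ±100 for the full control effect; nearly all actives have a fitted effect of over 50% in size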
# p53 reactivator – mutant p53 re-activation in reporter cells; AID 504706; Potency, µM (highest dose often 92.2 µM), without a hit: top-dose activity change, positive = activation, actives largely listed as activators; H1299 p53-A138V BP100-luciferase reporter, luminescence, 24 h; 320,000 tested, 0.063% active; also: potency is read from the fitted curve at half-maximal effect; % of control where 0% means no effect; nearly all actives have a fitted effect of over 45% in size
#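 p53-null H1299 cells stably carrying temperature-sensitive p53-A138V and a BP100-luciferase reporter were pinned with compounds (4-point, 1:5 series) and held 24 hrs at 37 deg C. Luminescence was read 10 min after detection reagent.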
# CtBP-E1A blk – blocks the CtBP interaction with E1A; AlphaScreen GST-E1A/His-CtBP binding, 1536-well; hits give low values; activity change, % (test concentration not listed); AID 651724; 340,000 tested, 0.49% active; in the data active = activity change below about -65%; inconclusive = mostly about -30% to -63%; also: % is scaled to controls: 0 for no effect and ±100 for the full control effect
#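 Steps: dispense buffer (Tris pH 8.0, NaCl 300 mM, TCEP 1 mM, BSA, Tween 20); add 5X protein mix (GST-E1A, His-CtBP, 125 nM each); pin 23 nL compound; 2 h at 37 °C, dark; add 5X beads (50 ug/mL); 1 h; read.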
# Six1-Eya2 blk – Six1/Eya2 interaction inhibition. activity change, % (concentration not given with the values). AlphaScreen GST-Six1/His-Eya2 binding, biochemical; hits give low values. 360,000 tested, 0.56% active. Q15475+O00167; in the data active = activity change below about -65%; inconclusive = mostly about -30% to -63%; also: % is scaled to controls: 0 for no effect and ±100 for the full control effect
#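 AlphaScreen luminescence read after one hour at 37 °C in darkness. Pin-transferred compounds met GST-Six1 and His-Eya2 protein (5X stock 250 nM/500 nM) plus glutathione donor and Ni-chelate acceptor beads (5X, 50 ug/mL).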
# RORgamma inh – blocks mouse ROR gamma transcriptional activity | Drosophila S2 Gal4-RORgamma UAS-luciferase reporter, 20 h | P51450 | AID 2551 | 310,000 tested, 5.4% active | Potency, µM (top dose mostly 53.6 µM), inactives show top-dose activity change, negative = inhibition, most hits filed as inhibitors; also: potency is read from the fitted curve at half-maximal effect; % is scaled to controls: 0 for no effect and ±100 for the full control effect; nearly all actives have a fitted effect of over 60% in size
# Target sequence (P51450 whole entry, looked up, the tested form may be a part): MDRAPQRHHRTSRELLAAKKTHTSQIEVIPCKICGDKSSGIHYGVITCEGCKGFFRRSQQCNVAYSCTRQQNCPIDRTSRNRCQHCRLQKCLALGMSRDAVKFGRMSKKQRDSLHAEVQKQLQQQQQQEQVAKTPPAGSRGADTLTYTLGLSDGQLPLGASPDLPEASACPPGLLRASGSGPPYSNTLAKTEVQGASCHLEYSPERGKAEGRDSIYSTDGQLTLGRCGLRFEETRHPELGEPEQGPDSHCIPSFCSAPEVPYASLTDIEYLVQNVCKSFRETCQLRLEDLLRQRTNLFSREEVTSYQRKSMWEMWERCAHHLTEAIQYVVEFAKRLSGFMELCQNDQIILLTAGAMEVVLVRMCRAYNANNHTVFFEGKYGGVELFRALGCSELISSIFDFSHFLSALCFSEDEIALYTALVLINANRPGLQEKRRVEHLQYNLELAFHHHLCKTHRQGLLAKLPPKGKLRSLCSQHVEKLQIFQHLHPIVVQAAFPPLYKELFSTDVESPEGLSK
#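 Using a luciferase readout, inhibitors were identified by reduced reporter activity in Drosophila cells coexpressing a copper-inducible Gal4–ROR gamma fusion and UAS-driven Photinus luciferase, incubated 20 hr after 700 uM copper sulfate.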
# Active calls of the source: *; ? = inconclusive; . = no result shown. Unless noted, calls follow the shape of the dose curve; as a rule, active = well fitted curve in the direction sought with a large enough effect; inconclusive = small, poorly fitted or top-dose-only effect, or another doubt; inactive = no such curve, though single readings can be large; an effect the other way counts as inactive or inconclusive.
SMILES,VP16 counter,p53 reactivator,CtBP-E1A blk,Six1-Eya2 blk,RORgamma inh
NC(=S)N/N=C/c1coc2c(ccc3ccccc32)c1=O,7.94µM*,?,6.1,-2.3,5.62µM*
COc1ccc(/C=C/C(=O)NC(=S)NNC(=O)c2cc(OC)c(OC)c(OC)c2)cc1,-14.9%,3.3%,.,-24.7,-42.8%
O=C(NC(=S)Nc1ccc(O)cc1)c1ccccc1Cl,-16.8%,9.0%,-6.2,10.0,-40.6%
C(=C\c1ccccc1)/C=N/Nc1nc(N2CCCCC2)nc(N2CCCCC2)n1,-1.3%,4.8%,3.3,-1.7,0.794µM*
CCOC(=O)C1CCCN(Cc2nc(N)nc(Nc3ccc(Cl)cc3)n2)C1 (stereo unspecified),?,1.8%,-10.5,-7.5,12.6µM*
CCc1ccccc1Nc1nc2ccccc2[nH]1,.,.,.,-0.3,.
Cc1cc(=O)[nH]c(N/N=C/C(C)c2ccccc2)n1 (stereo unspecified),-2.1%,-2.7%,4.5,1.3,-15.3%
Fc1ccc(CNc2ccc(N3CCN(Cc4ccccc4)CC3)cc2)cc1,-1.7%,-0.2%,-73.5*,-72.3*,17.0%
O=C(Nc1ncccn1)c1ccc([N+](=O)[O-])o1,?,-11.1%,2.6,-2.5,14.1µM*
Cc1noc(/C=C/N(C)C)c1S(=O)(=O)N1CCCC(C(=O)Nc2ccc(F)cc2F)C1 (stereo unspecified),-2.0%,-0.3%,-1.6,8.5,10.6%
COc1ccc(-c2cc(C(=O)N3CCN(C(=O)c4ccco4)CC3)[nH]n2)cc1,-12.1%,-4.1%,.,4.0,17.3%
O=C(Nc1ccc(-c2nc3ccccc3s2)cc1)C1=COCCO1,4.47µM*,34.5%,-6.6,-17.6,2µM*
O=C(CN1CCCc2ccccc21)N/N=C/c1ccc(O)cc1O,22.4µM*,?,-27.0,?,?
C/C(=N\NC(=S)NC1CCCCC1)c1ccc(C#N)cc1,2µM*,4.1%,5.3,0.0,2.24µM*
CN(C)CC1CCCCC1OC(=O)c1ccc(S(=O)(=O)N(C)c2ccccc2)cc1 (stereo unspecified),-0.4%,5.2%,-6.1,-5.2,-21.8%
COC(=O)c1cccc(NC(=S)Nc2cccc(Cl)c2C)c1,?,-5.7%,4.9,0.5,?
Cc1cnc(NC(=O)c2cc3c(C)nn(-c4ccccc4)c3s2)s1,1.12µM*,1.5%,0.4,3.8,0.891µM*
O=c1oc2ccccc2cc1-c1cn2ccccc2n1,2.24µM*,-6.6%,19.1,14.7,1µM*
CCOC(=O)N1CCN(C2=C(NS(=O)(=O)c3ccc(NC(C)=O)cc3)C(=O)c3ccccc3C2=O)CC1,-20.9%,0.0%,.,-17.8,-34.5%
CCOc1cc(Cl)c(CNCCCN2CCOCC2)cc1OC,3.0%,9.0%,14.4,0.7,-10.1%
O=c1nc(N/N=C/c2c[nH]c3ccccc23)cn[nH]1,-28.6%,13.8%,-86.3*,-78.2*,?
COc1ccc(-c2cc(=O)n(-c3nc4ccccc4[nH]3)[nH]2)cc1,4.7%,25.1%,-65.5*,?,7.6%
O=C(Nc1ccc(N2CCOCC2)c(Cl)c1)c1ccccc1Cl,-1.7%,3.1%,-7.3,6.8,-8.8%
Cn1c(O)c(N=NC(=S)Nc2ccccc2F)c2cc(S(=O)(=O)N3CCOCC3)ccc21,2µM*,1.3%,-21.5,-20.0,0.316µM*
Cc1ccc2nc(-c3cc(-c4ccccc4)no3)cn2c1,3.98µM*,?,-7.0,-1.2,1.41µM*
SMILES,VP16 counter,p53 reactivator,CtBP-E1A blk,Six1-Eya2 blk,RORgamma inh
CCc1c(C)sc(NC(=O)Cc2ccccc2C)c1C(=O)N1CCOCC1,-12.4%,10.3%,-3.1,23.9,7.6%
CC1=NN(C(N)=S)C(=O)C1N=Nc1ccc(Br)cc1 (stereo unspecified),1.26µM*,?,-8.8,-3.6,0.447µM*
CC(=O)OCC1OC(n2ccc3ccccc32)C(OC(C)=O)C(OC(C)=O)C1OC(C)=O (stereo unspecified),3.4%,-2.8%,-3.1,2.2,-20.6%
O=c1c2c(nc3c(-c4cccc5ccccc45)c[nH]n13)CCC2,-7.9%,10.9%,1.6,-1.3,3.3%
CCc1ccc(OCC(=O)Nc2nnc(C3CCCC3)s2)cc1,0.2%,2.9%,4.3,0.8,-14.2%
CN(C)c1ccc(C=C2SC(=S)NC2=O)cc1,.,.,-12.9,-25.3,.
Cc1ccccc1CC(=O)N1CCOCC1,0.1%,.,7.1,4.0,16.5%
COc1ccc(-n2c(=S)[nH]c3sc4c(c3c2=O)CCN(C)C4)cc1,-7.9%,0.8%,.,.,-1.7%

# Screening results (PubChem)
